aSyn yeast inh – qHTS of alpha-syn Inhibitors; Potency, µM (titrated, usually from 46.1 µM), inactives show at the highest dose growth rescue (activation), most hits filed as activators; Yeast expressing alpha-synuclein, growth rescue, BacTiter-Glo, 24 h; actives 0.14% (n = 370,000); note: potency is the fitted concentration of half-maximal effect; % of control where 0% means no effect; nearly all actives have a fitted effect of over 65% in size
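Rescue of yeast growth: cells expressing toxic alpha-synuclein, induced in galactose at OD600 0.02, incubated with compound 24 h at 30 C. ATP luminescence quantified growth; inhibitors of toxicity appear as activators.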
CCT modulator – High-Throughput Screening for Modulators of Cytosolic Chaperonin Activity; purified chaperonin ATPase assay, HTRF ADP detection, 30 min; activity change, % (concentration not given with the values), hits read low; actives 0.3% (n = 360,000); in the data active = activity change below about -30%; note: % is set by controls: 0 for no effect and ±100 for the full control effect
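First, chaperonin was dispensed at 40 nM or 20 nM final depending on batch activity. Next, compounds were pinned at 76 uM and ATP added at 10 uM. After 30 min at 37 °C, ADP detection reagents ran 30 min at ambient temperature.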
Mito fusion yeast – qHTS Assay for Small Molecule Inhibitors of Mitochondrial Division or Activators of Mitochondrial Fusion. S. cerevisiae fusion-defective mutant growth rescue, CellTiterGlo 48 h. Potency, µM (titrated, usually from 46.1 µM), for the others: at the top dose growth rescue (activation), most hits filed as activators. actives 0.23% (n = 320,000). AID 485298, 2010; note: potency is the fitted concentration of half-maximal effect; % of control where 0% means no effect; nearly all actives have a fitted effect of over 45% in size
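Read-out: ATP-based luminescence (CellTiterGlo, 10 min ambient) reporting growth of fusion-defective ts yeast after 48 hours at 37C on glycerol/ethanol YPEG medium in the presence of compound.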
Anesthetic bind – qHTS Assay for Identification of Novel General Anesthetics; apoferritin/1-aminoanthracene competitive binding, fluorescence; Potency, µM (highest dose often 77.5 µM), for inactives: at the top dose activity change, negative = displacement, usual class: inhibitors; actives 0.074% (n = 350,000); AID 485281, 2010; note: potency is the fitted concentration of half-maximal effect; % is set by controls: 0 for no effect and ±100 for the full control effect; nearly all actives have a fitted effect of over 20% in size
Target sequence (P02791 2-175 limits assumed): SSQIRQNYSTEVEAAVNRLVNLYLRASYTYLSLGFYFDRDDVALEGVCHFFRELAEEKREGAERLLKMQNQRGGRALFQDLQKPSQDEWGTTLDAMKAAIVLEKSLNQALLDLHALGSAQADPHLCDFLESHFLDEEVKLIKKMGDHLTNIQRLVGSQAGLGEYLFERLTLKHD
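Concentration-response curves derived by four-parameter Hill fitting of normalized fluorescence, where compounds displaced 1-AMA from 10 uM horse apoferritin following a brief 10 min room-temperature incubation; propofol titration acted as positive control.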
TDP43 rescue – qHTS of TDP-43 Inhibitors. TDP-43 expressing yeast growth rescue, BacTiter-Glo, 24 h. Potency, µM (titrated, usually from 46.1 µM), for inactives: top-dose growth rescue (activation), most hits filed as activators. actives 1.8% (n = 410,000). AID 652104, 2013; note: potency is the fitted concentration of half-maximal effect; % of control where 0% means no effect; nearly all actives have a fitted effect of over 50% in size
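Readout is BacTiter-Glo luminescence of cell growth, so inhibitors register as activators. TDP-43-expressing yeast at OD600=0.02 in galactose medium, after raffinose pregrowth to mid-log, were incubated with compound for 24 hr at 30 deg C.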
pAkt inh – HTS Assay for Inhibitors of Akt Phophorylation: Primary Screen. actives 0.32% (n = 360,000). Neuro2A IGF-stimulated pAkt S473 HTRF, 20 min; hits give low values. activity change, % for hits at 50 µM; in the data active = activity change below about -80%; inconclusive = mostly about -51% to -80%; note: % is set by controls: 0 for no effect and ±100 for the full control effect
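Neuro2A cells in DMEM with 0.5% FBS, overnight at 37 deg C, given compound at single 50 µM final, then IGF (6 nM final) for 20 min at 37 deg C. Lysed; phospho-Akt Ser473 by HTRF after 24 h, 665/615 ratio.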
* marks the source's active call; other numbers are inactive results; i = inactive; ? = inconclusive; . = not tested or not shown; [ ] = remark or other dose. Rows were chosen to be rich in hits. Some 2.5% of all compounds tested hit in one or more screens of this group. Unless noted, calls come from the whole dose curve; as a rule, active = well fitted curve in the direction sought with a large enough effect; inconclusive = small, poorly fitted or top-dose-only effect, or another doubt; inactive = no such curve, though single readings can be large; an effect the other way counts as inactive or inconclusive.

SMILES | aSyn yeast inh | CCT modulator | Mito fusion yeast | Anesthetic bind | TDP43 rescue | pAkt inh
CCN1C(=O)[C@H]2[C@@H](c3ccc(-c4ccccc4)cc3)N3CCC[C@@]3(C(=O)OC)[C@H]2C1=O | 1.1% | 1.7 | ? | . | 35.5µM* | i
Cc1cc(C)c(NC(=O)c2cc3c(=O)n4ccccc4nc3n2C)c(C)c1 | . | . | . | 2.9% | 35.5µM* | .
Cc1cc(C)cc(NC(=S)NC(=O)C2CC2)c1 | -0.7% | -0.3 | 8.2% | -21.2% | 11.2µM* | i
Cc1c(C(=O)NCc2ccccc2Cl)sc2nc3n(c(=O)c12)CCCCC3 | . | . | . | -7.2% | 35.5µM* | .
O=C(COC(=O)C1COc2ccccc2O1)NC(=O)NC1CCCC1 (stereo not drawn) | 2.3% | -4.2 | -1.8% | -9.8% | -4.8% | -97.6%*
CCCC[C@H](NC(=O)[C@H](CC(C)C)NC(=O)[C@@H](Cc1c[nH]c2ccccc12)NC(=O)[C@H](Cc1ccccc1)NC(=O)[C@@H](Cc1c[nH]c2ccccc12)NC(=O)[C@H](CC(N)=O)NC(=O)[C@@H](Cc1c(Cl)cccc1Cl)NC(=O)[C@@H]1CCCN1C(=O)[C@H](Cc1ccccn1)NC(=O)[C@@H]1CCCN1C(=O)[C@H](N)CCCCNC(=O)c1cccnc1)C(N)=O | . | . | . | -20.3% | . | .
CCCC(=O)OCC(=O)Nc1ccc([N+](=O)[O-])cc1C#N | 1.2% | -1.5 | 0.6% | -2.5% | 3.1% | i
Fc1ccc(-c2cc(C(F)(F)F)nc(NCC3CCCO3)n2)cc1 (stereo not drawn) | -16.5% | -5.5 | 19.5% | -23.5% | ? | i
O/N=C(/CBr)c1ccc2ccccc2c1 | -4.5% | . | . | . | . | .
CCCCCn1c(N2CCC(Cc3ccccc3)CC2)nc2c1c(=O)[nH]c(=O)n2C | -45.5% | -1.7 | . | . | -67.2% | i
O=C(COC(=O)c1nc(Cl)ccc1Cl)NCc1ccc(Cl)cc1 | 5.4% | -0.4 | -1.8% | . | 17.8µM* | i
COc1ccc(F)cc1S(=O)(=O)NC1CC(C)(C)NC(C)(C)C1 | -6.8% | -2.5 | 0.5% | -3.4% | -4.1% | -112.2%*
COc1ccc(C2CC(=O)C(CS(=O)(=O)c3ccccc3)C(=O)C2)cc1 (stereo not drawn) | 8.1% | 0.7 | -2.0% | 31.6µM* | 13.4% | i
O=C(CCC(=O)N1CCN(c2ccc(F)cc2)CC1)N1CCN(c2ccc(F)cc2)CC1 | 9.6% | 0.4 | 6.1% | 5.4% | 0.0% | i
Cc1nc2ccccn2c1C(=O)CSc1ccccc1Cl | 8.6% | -2.2 | 4.9% | -11.5% | 35.5µM* | i
Cc1cccc(NC(=O)C2CCCC2)c1 | -6.3% | -3.1 | 5.2% | ? | 0.8% | i
CC1CN(C(=O)COc2ncnc3ccccc23)CC(C)O1 (stereo not drawn) | 1.0% | -2.4 | -2.2% | -7.9% | 4.7% | -105.2%*
CCc1nnc(SCC(=O)Nc2ccc(Cl)cc2F)c2cc3occc3n12 | . | . | . | -4.2% | -3.8% | .
COc1cccc2cc(C(=O)N3CC(C)OC(C)C3)c(=O)oc12 (stereo not drawn) | -4.1% | 0.3 | 2.6% | -1.0% | 4.1% | i
Cn1c(SCC(=O)NCc2ccc3c(c2)OCO3)nnc1-c1cccs1 | 3.1% | 0.4 | 0.5% | -12.1% | 9.8% | i
N[C@@H](Cc1cc(CP(=O)(O)O)cc(-c2ccccc2Cl)c1)C(=O)O | . | . | . | -1.8% | . | .
COc1ccc(-c2cc(C(=O)N3CCCc4ccccc43)no2)cc1OC | -12.4% | -0.4 | 12.8% | -10.6% | 15.8µM* | i
O=c1c2ccccc2c(C=Nc2ccc(Cl)cn2)c(O)n1-c1cc(Cl)ccc1N1CCOCC1 | -6.9% | -4.5 | 1.0% | -10.5% | -3.6% | i
COc1ccc(N=Cc2nc(-c3ccco3)oc2O)cc1 | -7.4% | -3.7 | 10.2% | -17.0% | 7.08µM* | i
CC(Nc1cc(N2CCNCC2)ccc1[N+](=O)[O-])c1ccccc1 (stereo not drawn) | 7.8% | 0.4 | -15.5% | 2.8% | 4.7% | i
SMILES | aSyn yeast inh | CCT modulator | Mito fusion yeast | Anesthetic bind | TDP43 rescue | pAkt inh
COc1cccc(C2=NO[C@@H]3C(=O)N(Cc4ccccc4)C(=O)[C@H]23)c1OC | -0.9% | 0.0 | -4.3% | -12.3% | 12.6µM* | i
CCN(CC)S(=O)(=O)c1ccc(N2CCOCC2)c(NC(=O)c2ccccc2)c1 | 8.7% | 2.2 | -0.8% | -11.9% | 22.7% | i
Cc1nc(-c2ccc(S(=O)(=O)Nc3cc(Cl)ccc3C)cc2)co1 | ? | . | . | -13.1% | 22.4µM* | .
COC(=O)c1c(C)c2c(C)cc3ccccn3c-2c1C(=O)OC | 6.1% | -2.7 | -3.4% | -6.8% | 5.4% | -104.2%*
CN(Cc1ccccc1)c1ccc(/C=C/c2sc3ccccc3[n+]2C)cc1 | -3.4% | . | . | . | . | .
CC1C(=O)N(Cc2cn(CCC3OCCO3)nn2)CCS(=O)(=O)N1Cc1ccc(-c2ccc(Cl)cc2)cc1 (stereo not drawn) | 1.0% | 1.3 | . | . | 28.2µM* | i
C=C1C=C(C(F)F)n2ncc(C(=O)NC(C)CC)c2N1 (stereo not drawn) | -5.3% | . | . | . | . | .
CC1=C(C(=O)OCC2CCCO2)C(c2ccc(Cl)c(Cl)c2)NC(=O)N1 (stereo not drawn) | -2.5% | 2.0 | 0.7% | -9.1% | -12.9% | i
CCOC(=O)c1nnc(-c2cccs2)nc1NC(C)C | 5.3% | -1.6 | 6.8% | ? | 12.6µM* | i
CNC(=O)c1[nH]nc2c1CCc1ccccc1-2 | -15.4% | -1.3 | 10µM* | 3.0% | 23.6% | i
CCCC1OC2C[C@@H]3[C@H]4CCC5=CC(=O)C=C[C@]5(C)[C@H]4C(O)C[C@]3(C)[C@]2(C(=O)CO)O1 (stereo partly drawn) | -0.2% | . | . | . | . | .
CC(C)c1nc2sc3c(SCC(=O)NCc4ccco4)ncnc3c2c2c1CCC2 | 20.5% | -3.7 | 14.3% | ? | 5.0% | -95.2%*
CCCC(C)c1nc(C(N)=O)c2[nH]c(=O)n(-c3ccc(OC)cc3OC)c2n1 (stereo not drawn) | -0.8% | -78.0* | 5.8% | -14.7% | 4.0% | .
COc1cccc(OC)c1C1=CC(=O)C[C@H](c2ccc3c(c2)OCO3)C1 | -5.8% | -2.7 | 21.5% | . | ? | i
COc1ccc(OC)c(Nc2ncnc3c2cnn3-c2cccc(C)c2)c1 | -26.4% | 1.3 | 15.8µM* | -7.6% | -4.5% | .
COc1ccc(CCNC(=O)Cn2cc(S(=O)(=O)Cc3ccccc3Cl)c3ccccc32)cc1OC | . | . | . | 1.0% | 6.3% | .
CCOC(=O)CSc1nc2cc3c(cc2cc1C#N)OCO3 | 29.9% | -2.8 | 2.5% | -3.9% | 8.5% | i
O=C(N/N=C/c1ccncc1)c1cccc(NC(=O)c2ccc(Cl)cc2)c1 | 1.2% | -35.9* | -4.9% | 2.8% | ? | i

From PubChem BioAssay
